A selection: hits, their analogues and other compounds. The true share with any hit is near 21%.
Pf growth 48h – Primary qHTS for delayed death inhibitors of the malarial parasite plastid, 48 hour incubation | Potency, µM (top dose mostly 28.7 µM), most hits filed as inhibitors | P. falciparum luciferase growth in erythrocytes, 48 h | AID 504832, 2011 | 5.9% of 310,000 active; active = well fitted inhibition curve with a large enough effect; inconclusive = small, poorly fitted or top-dose-only effect, or another doubt; inactive = no such curve, though single readings can be large or run the other way
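Erythrocytes infected with P. falciparum carrying an integrated firefly luciferase reporter (2% hematocrit, 0.1% parasitemia final) were exposed to compounds in RPMI 1640 with 0.5% Albumax at 37 C, 5% CO2. Growth inhibition was scored as reduced luminescence.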
SARS PLP yeast – qHTS of Yeast-based Assay for SARS-CoV PLP; 0.19% of 330,000 active; S. cerevisiae expressing SARS-CoV PLpro, growth rescue; Potency, µM (titrated, usually from 32.9 µM), hits mostly activators; note: nearly all actives have a fitted effect of over 55% in size
NS1 function inh – qHTS Assay for Inhibitors of Influenza NS1 Protein Function. AID 2326, 2010. 0.4% of 270,000 active. Potency, µM (doses to about 46.1 µM); note: actives are rising curves; nearly all actives have a fitted effect of over 50% in size
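Read-out: OD600 growth recovery of NS1-expressing budding yeast. Cells grown overnight at 30C in -URA glucose medium, washed, resuspended and diluted 1:100 in 2% galactose assay medium, pH 6.0. Same strain lacking NS1 served as positive control.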
Shiga inhibitor – A qHTS for Small Molecule Inhibitors of Shiga Toxin. Vero cells, Shiga toxin protein synthesis inhibition reporter. inhibition, % at 38.7 µM. 9.2% of 290,000 active. AID 2315, 2010; in the data active = inhibition mostly above about 28%, no sharp cut-off; inactive = mostly below about 43%
Pf growth 96h – Primary qHTS for delayed death inhibitors of the malarial parasite plastid, 96 hour incubation; P. falciparum luciferase reporter growth, 96 h; Potency, µM (series often up to 28.7 µM), hits mostly inhibitors; 6.9% of 320,000 active; AID 504834, 2011; active = well fitted inhibition curve with a large enough effect; inconclusive = small, poorly fitted or top-dose-only effect, or another doubt; inactive = no such curve, though single readings can be large or run the other way
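Readout is luminescence from an integrated firefly luciferase in P. falciparum. Red cells, 2% hematocrit and 0.05% parasitemia final, were cultured with compound through two parasite generations (96 hours) at 37 C, 5% CO2.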
Cycloheximide cs – Cycloheximide Counterscreen for Small Molecule Inhibitors of Shiga Toxin | cell reporter, cycloheximide protein synthesis inhibition counterscreen | max response, % | 12% of 300,000 active | AID 2314, 2010; in the data active = max response mostly above about 13%, no sharp cut-off; inactive = mostly below about 14%; note: read at 38.3 µM for the half of the compounds with a filed dose
A number is an active result. Unless noted, calls come from the whole dose curve.

Results for Clc1ccc(-c2nnc(N3CCOCC3)o2)cc1 ?
Pf growth 48h: inactive; SARS PLP yeast: inactive; NS1 function inh: inactive; Shiga inhibitor: 90; Pf growth 96h: inactive; Cycloheximide cs: 31

What do the screens show for `COc1ccc(C(=O)NCCNc2ccc([N+](=O)[O-])cc2)cc1OC`?
Pf growth 48h: inactive; SARS PLP yeast: inactive; NS1 function inh: inactive; Shiga inhibitor: inactive; Pf growth 96h: 5.2µM; Cycloheximide cs: inactive

What do the screens show for `COC(=O)c1cc2c(N)c(C(=O)c3ccccc3)sc2nc1C(OC)OC`?
Pf growth 48h: inconclusive; SARS PLP yeast: inactive; NS1 function inh: inactive; Shiga inhibitor: inactive; Pf growth 96h: inconclusive; Cycloheximide cs: 24

What do the screens show for `COC(=O)c1ccc2c(=O)[nH]c(COC(=O)CCC(=O)c3ccc(Cl)cc3)nc2c1`?
Pf growth 48h: inactive; SARS PLP yeast: inactive; Pf growth 96h: inactive

Results for CC(C)n1c(SCC(=O)Nc2ccccc2)nc2c1c(=O)[nH]c(=O)n2C ?
Pf growth 48h: inconclusive; SARS PLP yeast: inactive; NS1 function inh: inactive; Shiga inhibitor: inactive; Pf growth 96h: 13µM; Cycloheximide cs: inactive

What do the screens show for `CC(C)(C)OC(=O)C[C@@H]1C/C=C\C[C@H](CC(=O)N[C@H](CO)Cc2ccccc2)C(=O)N2CCC[C@H]2COC1=O`?
SARS PLP yeast: inactive

Results for CCOc1ccc(/C(O)=C2/C(=O)C(=O)N(CCOCCO)C2c2ccc(F)cc2)cc1 (stereo not given) ?
Pf growth 48h: inactive; SARS PLP yeast: inactive; NS1 function inh: inactive; Shiga inhibitor: inactive; Pf growth 96h: inactive; Cycloheximide cs: inactive

How did CCN(CC(=O)Nc1c(F)cccc1F)C(=O)c1ccc(NC(=O)CC2SC(N3CCCC3)=NC2=O)cc1 (stereo not given) do in these assays?
Pf growth 48h: inactive; SARS PLP yeast: inactive; Pf growth 96h: 13.1µM

Results for Nc1c(C(=O)Nc2cccc(F)c2)nnn1-c1cccc(C(F)(F)F)c1 ?
Pf growth 48h: inactive; SARS PLP yeast: inactive; Shiga inhibitor: 60; Pf growth 96h: inconclusive; Cycloheximide cs: 18

What do the screens show for `Cc1cc(Cn2nnc(-c3ccc(Br)cc3)n2)cc(C)c1O`?
Pf growth 48h: inconclusive; SARS PLP yeast: inactive; Pf growth 96h: inactive

How did Cc1c(Cl)cccc1NC(=S)N1CCC(C(N)=O)(N2CCCCC2)CC1 do in these assays?
Pf growth 48h: inactive; SARS PLP yeast: inactive; NS1 function inh: inactive; Shiga inhibitor: inactive; Pf growth 96h: inconclusive; Cycloheximide cs: inactive

Results for CC(=O)N1CCCc2ccc(NS(=O)(=O)c3ccccc3)cc21 ?
Pf growth 48h: inactive; SARS PLP yeast: inactive; Pf growth 96h: inactive

Results for NS(=O)(=O)OCCCc1ccc(C(F)(F)F)cc1 ?
Pf growth 48h: inactive; SARS PLP yeast: inactive; NS1 function inh: inactive; Shiga inhibitor: inactive; Pf growth 96h: inactive; Cycloheximide cs: inactive

What do the screens show for `COc1ccc(CN(C)C(=O)c2ccc3c(=O)n4c(nc3c2)CCC4)cc1`?
Pf growth 48h: inactive; SARS PLP yeast: inactive; NS1 function inh: inactive; Shiga inhibitor: 110; Pf growth 96h: inconclusive; Cycloheximide cs: 44

How did Cc1cccc(/C=C(\c2nc3ccccc3[nH]2)S(=O)(=O)c2ccccc2)c1 do in these assays?
Pf growth 48h: 3.7µM; SARS PLP yeast: inactive; NS1 function inh: inactive; Shiga inhibitor: inactive; Pf growth 96h: inconclusive; Cycloheximide cs: inactive

How did CCCOc1ccc(-c2nnc(-c3ccco3)o2)cc1 do in these assays?
Pf growth 48h: inactive; SARS PLP yeast: inactive; NS1 function inh: inactive; Shiga inhibitor: inactive; Pf growth 96h: 11.7µM; Cycloheximide cs: 51.3

How did COc1ccccc1C(=O)Nc1ccccc1C(=O)NC1CCCCC1 do in these assays?
Pf growth 48h: inactive; SARS PLP yeast: inactive; NS1 function inh: inactive; Shiga inhibitor: inactive; Pf growth 96h: inactive; Cycloheximide cs: inactive

What do the screens show for `CC(OC(=O)c1ccccc1Oc1ccccc1)C(=O)NC1CC1` (stereo not given)?
Pf growth 48h: inconclusive; SARS PLP yeast: inactive; Shiga inhibitor: inactive; Pf growth 96h: inconclusive; Cycloheximide cs: inactive

What do the screens show for `Cc1cc(C)c2c(c1)C1C=CCC1C(C(=O)O)N2` (stereo not given)?
Shiga inhibitor: inactive; Cycloheximide cs: inactive

Results for Cc1ccc(S(=O)(=O)N2CCC(C(=O)Nc3ccc(N4CCOCC4)cc3)CC2)cc1C ?
Pf growth 48h: 4.1µM; SARS PLP yeast: inactive; Pf growth 96h: inconclusive

Results for Cc1nnc(SCC(=O)N(Cc2ccccc2)C(C)(C)C)[nH]c1=O ?
Pf growth 48h: inactive; SARS PLP yeast: inactive; NS1 function inh: inactive; Shiga inhibitor: inactive; Pf growth 96h: inactive; Cycloheximide cs: inactive

Results for O=C(/C(=C/O)N=Nc1ccccc1)c1cccs1 ?
Pf growth 48h: inconclusive; SARS PLP yeast: inactive; Shiga inhibitor: inactive; Pf growth 96h: inactive; Cycloheximide cs: 39

Results for O=[N+]([O-])c1ccccc1N/N=C/c1ccc2c(c1)OCO2 ?
Pf growth 48h: inactive; SARS PLP yeast: inactive; NS1 function inh: inactive; Shiga inhibitor: 68.1; Pf growth 96h: inactive; Cycloheximide cs: 39.6

How did C=Cc1ccc(Cn2nc(-c3ccccc3)ccc2=O)cc1 do in these assays?
Pf growth 48h: inactive; SARS PLP yeast: inactive; NS1 function inh: inactive; Shiga inhibitor: inactive; Pf growth 96h: inactive; Cycloheximide cs: inactive

What do the screens show for `O=C(Nc1ccc2c(c1)Cc1ccccc1-2)c1cccnc1`?
Pf growth 48h: inactive; SARS PLP yeast: inactive; NS1 function inh: inactive; Shiga inhibitor: 89; Pf growth 96h: inactive; Cycloheximide cs: 36

How did CC(C)C(=O)NC(Nc1cc(C(F)(F)F)ccc1Cl)C(Cl)(Cl)Cl (stereo not given) do in these assays?
Pf growth 48h: inconclusive; SARS PLP yeast: inactive; NS1 function inh: inactive; Shiga inhibitor: inactive; Pf growth 96h: 13µM; Cycloheximide cs: inactive

Results for O=C1NCCc2cc3c(cc21)OCO3 ?
Pf growth 48h: inactive; SARS PLP yeast: inactive; NS1 function inh: inactive; Shiga inhibitor: inactive; Pf growth 96h: inconclusive; Cycloheximide cs: inactive

How did CC(=O)c1cccc(NC(=S)NC(=O)c2ccccc2Br)c1 do in these assays?
Pf growth 48h: inactive; SARS PLP yeast: inactive; NS1 function inh: inconclusive; Shiga inhibitor: inactive; Pf growth 96h: inactive; Cycloheximide cs: inactive
